TRPV1 potentiator: enhances activation of the human vanilloid receptor TRPV1; TRPV1-expressing cells, Fluo-8 calcium influx, capsaicin EC20 potentiation; potentiation, % at 8.33 µM; hit rate 0.02% among 320,000; AID 540277; in the data active = potentiation above about 80%; inconclusive = between about 30% and that limit; note: 0% is about no effect
Target sequence (Q8NER1 whole entry, looked up): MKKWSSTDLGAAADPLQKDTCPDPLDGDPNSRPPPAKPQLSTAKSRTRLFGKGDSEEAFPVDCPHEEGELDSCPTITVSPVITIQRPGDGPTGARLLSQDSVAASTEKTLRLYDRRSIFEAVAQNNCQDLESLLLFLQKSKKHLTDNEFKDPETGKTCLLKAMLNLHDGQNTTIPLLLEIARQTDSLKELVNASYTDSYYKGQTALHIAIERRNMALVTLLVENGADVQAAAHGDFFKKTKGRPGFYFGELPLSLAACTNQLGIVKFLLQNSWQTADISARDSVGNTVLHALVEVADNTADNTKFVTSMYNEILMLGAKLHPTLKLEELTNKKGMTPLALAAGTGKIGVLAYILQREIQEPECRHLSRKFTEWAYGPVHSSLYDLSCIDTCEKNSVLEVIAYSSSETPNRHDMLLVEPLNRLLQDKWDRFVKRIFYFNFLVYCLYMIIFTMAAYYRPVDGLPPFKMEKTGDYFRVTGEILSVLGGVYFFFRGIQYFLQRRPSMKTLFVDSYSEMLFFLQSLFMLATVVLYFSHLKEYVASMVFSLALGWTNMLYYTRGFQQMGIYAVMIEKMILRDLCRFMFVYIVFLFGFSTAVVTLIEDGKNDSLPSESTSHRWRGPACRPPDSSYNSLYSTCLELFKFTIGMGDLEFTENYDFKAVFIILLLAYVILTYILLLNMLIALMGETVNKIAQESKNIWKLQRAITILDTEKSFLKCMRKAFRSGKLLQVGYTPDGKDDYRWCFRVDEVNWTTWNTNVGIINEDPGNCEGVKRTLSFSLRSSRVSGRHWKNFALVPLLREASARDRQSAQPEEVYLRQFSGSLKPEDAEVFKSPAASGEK
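TRPV1-expressing cells were cultured overnight at 35.5C and loaded with Fluo-8 calcium dye for 40 to 90 min at room temperature. After a 10 s baseline, compound was added and calcium influx was read kinetically for 3 min (ex 480/em 520 nm).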
Gal4-VP16 FLuc: inhibits Gal4-VP16 luciferase reporter, ROR gamma counter-screen; Drosophila S2 Gal4-VP16 UAS-luciferase, luminescence, 20 h; Potency, µM (highest dose often 53.6 µM), for the others: top-dose activity, negative = inhibition, usual class: inhibitors; hit rate 3.5% among 310,000;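 note: Gal4-VP16 expression switched on by copper sulfate through the metallothionein promoter; potency is the fitted concentration of half-maximal effect; % is set by controls: 0 for no effect and ±100 for the full control effect; nearly all actives have a fitted effect of over 50% in size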
RORg inh: inhibitors of mouse ROR gamma transcriptional activity | P51450 | Drosophila S2 Gal4-RORgamma UAS-luciferase reporter, 20 h | Potency, µM (highest dose often 53.6 µM), for the others: at the highest dose activity change, negative = inhibition, hits mostly inhibitors | hit rate 5.4% among 310,000; note: potency is the fitted concentration of half-maximal effect; % is set by controls: 0 for no effect and ±100 for the full control effect; nearly all actives have a fitted effect of over 60% in size
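A Gal4/UAS one-hybrid system in insect cells: metallothionein-promoter Gal4–ROR gamma fusion plus Photinus luciferase reporter. Copper sulfate 700 uM final, 20 hr ambient incubation, luminescent detection after 10 min with reagent.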
uPA surface inh: inhibitors of cell surface uPA generation. cell surface uPA generation assay, qHTS. Potency, µM (doses to about 38.3 µM), for inactives: top-dose activity change, negative = inhibition, most hits filed as inhibitors. hit rate 0.31% among 330,000. AID 540303; active = well fitted inhibition curve with a large enough effect; inconclusive = small, poorly fitted or top-dose-only effect; inactive = no such curve, though single readings can be large or run the other way; tested in mouse RAW 264.7 cells; note: potency is the fitted concentration of half-maximal effect; % is set by controls: 0 for no effect and ±100 for the full control effect; nearly all actives have a fitted effect of over 55% in size
TRPV1 ag: agonists of human vanilloid receptor 1 (TRPV1). AID 540275. hit rate 0.19% among 320,000. TRPV1-expressing cells, Fluo-8 calcium influx, agonist mode. activation, % at 8.33 µM. Q8NER1; in the data active = activation above about 80%; inconclusive = between about 30% and that limit; note: 0% is about no effect
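Fluo-8 calcium influx in TRPV1-expressing cells, kinetic read (ex 480/em 520 nm). Compound added and read 3 min for agonist activity, followed by capsaicin at EC20 final and 2 min further read for enhancement.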
Numbers without * were called inactive; ? = inconclusive; . = no result shown; [ ] = remark or other dose. Sampled rows, rich in hits. Any-hit rate of the full collection: about 5.8%. Unless noted, calls come from the whole dose curve; as a rule, active = well fitted curve in the direction sought with a large enough effect; inconclusive = small, poorly fitted or top-dose-only effect, or another doubt; inactive = no such curve, though single readings can be large; an effect the other way counts as inactive or inconclusive.

SMILES | TRPV1 potentiator | Gal4-VP16 FLuc | RORg inh | uPA surface inh | TRPV1 ag
CC1CCCCC1NCC(=O)NCc1ccc(F)cc1 (stereo unspecified) | -6 | -4% | 15% | -3% | 5
COc1ccc(-n2c(-c3ccc(Cl)cc3)c[n+]3c2CCc2ccccc2-3)cc1 | 1 | 13µM* | ? | -15% | -1
NC(=O)c1ccc(NC(=O)CN2CCN(Cc3ccccc3)CC2)cc1 | 6 | 2% | 2% | -3% | 11
COC(=O)[C@@]1(Cc2ccccc2)[C@H]2c3cc(C(=O)N4CCCC4)n(Cc4cccc5ccccc45)c3C[C@H]2CN1C(=O)c1ccccc1 | . | -5% | 12% | . | .
COc1ccccc1/C=N/NC(=O)C(=O)NCc1cccnc1 | -1 | -8% | -13% | 4% | -1
CC(C)(C)C(=O)/C(C#N)=C/c1cccs1 | 2 | -13% | 2% | 3% | 13
COc1cc(C(=O)O/N=C(\N)Cc2ccc([N+](=O)[O-])cc2)cc(OC)c1OC | -7 | ? | -18% | -13% | 4
O=C(NCCOc1ccccc1)O[C@@H]1C(=O)c2cc(Br)ccc2O[C@H]1c1ccc2c(c1)OCO2 | . | 3% | 5% | . | .
c1ccc(C(c2ccccc2)N2CC[C@@]3(CCCNC3)C2)cc1 | . | 21% | 16% | . | .
CC(C)C[C@H](NC(=O)c1nc[nH]c1C(=O)N1CCN(c2ccccc2)CC1)C(=O)OCc1ccccc1 | ? | ? | 5µM* | 5% | -8
Cc1ccc(NC(=O)NCc2cccn2C)cc1C | -20 | 25% | 17% | 1% | 16
N#C/C(=C\c1ccc(O)c(O)c1)C(=O)c1ccc(O)c(O)c1 | -3 | . | . | 4µM* | -1
COC(=O)c1ccccc1NC(=O)NC1CCCCC1 | 12 | -3% | 16% | -7% | 19
COc1ccc2nc(NC(=O)c3cccc(OCc4c(C)noc4C)c3)sc2c1 | -4 | ? | 11µM* | -13% | 3
O=c1c2ccccc2nnn1COc1cccc(Cl)c1 | -2 | 0% | ? | 3% | 14
COc1ccccc1N1CCN(C(=O)C(=O)c2c(C)[nH]c3ccccc23)CC1 | -6 | -6% | -4% | 12% | 1
c1ccc(-c2nc(-c3cccc4ccccc34)c(Nc3ccc4ccccc4c3)o2)cc1 | . | 1% | 5.6µM* | . | .
O=C(NC(=S)Nc1ccc(NC(=O)c2cccs2)cc1)c1cc2ccccc2o1 | ? | 7.9µM* | 7.1µM* | 5% | -3
CC(=O)N1CCN(S(=O)(=O)c2ccc(F)c(Cl)c2)CC1 | -4 | -7% | -29% | -2% | 2
O=C(Nc1cc(=O)[nH]c(=O)[nH]1)c1cc(Cl)ccc1Cl | 4 | -5% | -1% | 3.5µM* | 0
CCN1CCN(C(=O)c2ccc(OC)c(S(=O)(=O)Nc3ccc(C)cc3)c2)CC1 | -2 | 9% | -27% | 1% | 0
CCOC(=O)c1ccc(NC(=S)NN)cc1 | -8 | ? | 10µM* | 0% | 5
Cc1nc2ccc(S(=O)(=O)c3ccc4nc(C)[nH]c4c3)cc2[nH]1 | -4 | -2% | 18% | 1% | 3
S=C(Nc1cccc(Cl)c1Cl)N1CCCC1 | -4 | -2% | -36% | 0% | 3
COc1cc(C(=O)Nc2ccc(NC(=O)c3cccc(Cl)c3)nc2)cc(OC)c1OC | 21 | 19% | 13% | 2% | 0
SMILES | TRPV1 potentiator | Gal4-VP16 FLuc | RORg inh | uPA surface inh | TRPV1 ag
CCCc1sc(N/N=C/c2ccccn2)nc1-c1ccc(F)cc1 | -8 | 0.32µM* | 0.28µM* | -17% | 0
CSCC[C@H](NC(=O)OC(C)(C)C)c1nnc(SCC=C(C)C)o1 | -13 | -20% | 11µM* | 5% | ?
CCCCN(CC)S(=O)(=O)c1ccc(C(=O)Nc2nnc(CSC)o2)cc1 | 25 | 1µM* | 0.71µM* | -7% | -4
COc1ccc(NC(=O)C(=O)N2N=C(C(C)C)CC2(O)C(F)(F)F)cc1 (stereo unspecified) | . | ? | 7.9µM* | 8% | .
O=[N+]([O-])c1ccc(Nc2c3ccccc3nc3ccccc23)cc1 | 3 | -6% | 22µM* | 0% | 1
COc1cc(C(=O)OCC(=O)Nc2ccc(OC(F)F)cc2)cc(OC)c1OC | 3 | 10% | ? | -1% | 5
Cc1occc1C(=O)N/N=C/c1ccc2c(c1)OCO2 | -1 | ? | 7.9µM* | -12% | 19
COc1cccc(Nc2ncc3nc(-c4cn(C)c5ccccc45)c(=O)n(CCC#N)c3n2)c1 | . | -2% | -9% | . | .
Cn1c(N=Nc2ccccc2)nc2ccccc21 | -46 | 1.3µM* | 0.71µM* | -14% | 20
COc1ccc2[nH]c3c(c2c1)CCNC3C1CC=C(C)CC1 (stereo unspecified) | -7 | 2% | 2% | 2.8µM* | 7
O=C(CCl)N(C/C=C/c1ccccc1)c1ccc2c(c1)OCCO2 | 7 | ? | 13µM* | -17% | 2
CN(c1ccccc1)S(=O)(=O)c1ccc(Cl)c(C(=O)Nc2nc3ccccc3[nH]2)c1 | 12 | 7.1µM* | 4µM* | -12% | 1
COc1ccccc1-c1cc(C(F)(F)F)nc(S(=O)(=O)CCCC(=O)O)n1 | -3 | ? | ? | . | -2
Cc1cc(C(=O)COC(=O)c2cccnc2Cl)c(C)n1CC1CCCO1 (stereo unspecified) | -28 | -18% | ? | 1.6µM* | 26
COc1c(C)cccc1C(=O)NC(=S)Nc1cccc2nsnc12 | 5 | -15% | 6% | -5% | -1
C(=C\c1ccccc1)/CN1CCN(c2ncnc3c2oc2ccccc23)CC1 | -9 | 18µM* | ? | . | 6
Cc1cc(C(=O)N/N=C/c2ccc3c(c2)OCO3)c(C)o1 | -17 | 1% | ? | -7% | 12
COc1cccc(-c2c(C(=O)N/N=C/c3ccco3)nnn2-c2nonc2N)c1 | 6 | -18% | 11µM* | -2% | -2
COc1ccc(-c2nn(-c3ccccc3)cc2C(=O)Nc2nccs2)cc1 | -9 | 11µM* | 7.1µM* | -3% | 26
Brc1ccc(/C=N/Nc2ccccc2)cc1 | 5 | 3% | 25% | -1% | 8
O=C(Nc1nnc(-c2ccncc2)o1)c1ccccc1F | 3 | 10µM* | ? | 0% | 1
Nc1nc2ccc(Cl)cc2o1 | . | . | . | 1% | .
Cc1cc(C(=O)COC(=O)c2ccccc2NCCO)c(C)n1CC1CCCO1 (stereo unspecified) | 5 | 1.6µM* | 0.79µM* | ? | -1
